# Data: the antibiotic and cytotoxicity screens of Wong et al. (2023)
# The whole screen tested about 39,000 compounds, of which about 1,500 (3.8%) were called active. The sample holds actives, similar compounds and a random draw of the others, so the mix is not that of the screen.
# System: HSkMC (human skeletal muscle cells)
# Assay: cytotoxicity call (relative viability < 0.9)
# Settings: 10 µM
row,Structure (SMILES),cytotoxicity call
1,C[C@@H]1CN([C@@H](C)CO)C(=O)c2cc(NC(=O)Nc3cccc4ccccc34)ccc2O[C@@H](C)CCCCO[C@H]1CN(C)C(=O)Nc1cccc2ccccc12,inactive
2,CC(C)NC(=O)Nc1ccc2c(c1)CC(=O)N([C@@H](C)CO)C[C@H](C)[C@@H](CN(C)S(=O)(=O)c1ccc(Cl)cc1)O2,inactive
3,C[C@@H]1CN([C@@H](C)CO)S(=O)(=O)c2ccc(-c3cncnc3)cc2O[C@H]1CN(C)C(=O)C1CCCCC1,inactive
4,CCOC(=O)CN1CCN(C=O)CC1,inactive
5,C[C@@H]1CN([C@@H](C)CO)C(=O)Cc2cc(NC(=O)CCC(F)(F)F)ccc2O[C@H]1CN(C)Cc1ccc(-c2ccccc2)cc1,active
6,C[C@@H]1CN([C@@H](C)CO)C(=O)c2cccc(NS(=O)(=O)c3cn(C)cn3)c2O[C@@H]1CN(C)S(=O)(=O)c1ccc(Cl)cc1,inactive
7,Cc1noc(C)c1NC(=O)Nc1ccc2c(c1)C(=O)N([C@@H](C)CO)C[C@H](C)[C@H](CN(C)C(=O)Nc1ccc(C(F)(F)F)cc1)OCCCC[C@H](C)O2,inactive
8,C[C@@H]1CN([C@@H](C)CO)C(=O)c2cc(NC(=O)C3CCCCC3)ccc2O[C@@H]1CN(C)Cc1ccc(C(F)(F)F)cc1,inactive
9,C[C@H](CO)N1C[C@H](C)[C@@H](CN(C)Cc2ccc(C(=O)Nc3ccccc3N)cc2)Oc2ccc(NC(=O)Nc3ccc(F)cc3)cc2CC1=O,inactive
10,Cc1noc(C)c1NC(=O)N(C)C[C@H]1Oc2c(NC(=O)C3CCOCC3)cccc2C(=O)N([C@H](C)CO)C[C@H]1C,inactive
11,C[C@@H]1CN([C@H](C)CO)C(=O)c2cc(NC(=O)Nc3ccc(C(F)(F)F)cc3)ccc2O[C@@H](C)CCCCO[C@H]1CN(C)S(=O)(=O)c1ccc(Cl)cc1,inactive
12,COc1ccc(CN(C)C[C@@H]2Oc3ccc(NC(=O)Nc4cccc5ccccc45)cc3CC(=O)N([C@H](C)CO)C[C@@H]2C)cc1,inactive
13,C[C@H](CO)N1C[C@H](C)[C@H](CN(C)C(=O)Nc2ccc(C(F)(F)F)cc2)Oc2ccc(NC(=O)Nc3ccc(C(F)(F)F)cc3)cc2CC1=O,active
14,C[C@H]1CN([C@@H](C)CO)C(=O)c2cccc(NC(=O)Nc3ccc4c(c3)OCO4)c2O[C@@H]1CN(C)Cc1ccc(Cl)c(Cl)c1,inactive
15,C[C@@H]1CCCCO[C@H](CN(C)C(=O)Nc2cccc3ccccc23)[C@H](C)CN([C@H](C)CO)C(=O)c2cc(NC(=O)C3CCCCC3)ccc2O1,inactive
16,C[C@H](CO)N1C[C@H](C)[C@H](CN(C)S(=O)(=O)c2cccs2)Oc2c(NC(=O)Nc3cccc4ccccc34)cccc2C1=O,inactive
17,C[C@H](CO)N1C[C@H](C)[C@@H](CN(C)C(=O)CN2CCOCC2)Oc2ncc(C#C[C@@H](C)O)cc2C1=O,inactive
18,C[C@H](CO)N1C[C@H](C)[C@@H](CN(C)S(=O)(=O)c2ccc(-c3ccccc3)cc2)OCc2cn(nn2)CCCC1=O,inactive
19,OCc1cn(-c2ccccc2)nn1,inactive
20,C[C@H]1CN([C@@H](C)CO)C(=O)c2cc(NS(=O)(=O)c3ccc(Cl)cc3)ccc2O[C@@H]1CN(C)Cc1ccc(-c2ccccc2)cc1,inactive
21,COc1ccc(CN(C)C[C@@H]2OCCCC[C@@H](C)Oc3ccc(NC(=O)Nc4ccc(C(F)(F)F)cc4)cc3C(=O)N([C@@H](C)CO)C[C@H]2C)cc1,active
22,C[C@H]1CCCCO[C@@H](CN(C)S(=O)(=O)c2cn(C)cn2)[C@@H](C)CN([C@@H](C)CO)C(=O)c2cc(NC(=O)Nc3ccc(C(F)(F)F)cc3)ccc2O1,active
23,C[C@@H]1CCCCO[C@H](CN(C)Cc2ccccc2)[C@@H](C)CN([C@@H](C)CO)C(=O)c2cc(NC(=O)NC3CCCCC3)ccc2O1,inactive
24,C[C@@H]1CCCCO[C@@H](CN(C)C(=O)CCCN(C)C)[C@H](C)CN([C@H](C)CO)C(=O)c2cc(NC(=O)Nc3ccc(C(F)(F)F)cc3)ccc2O1,inactive
25,Cc1c(CN2CCC(Nc3ncnc4sc(CC(F)(F)F)cc34)CC2)ccc2c1cc(C#N)n2Cc1cn[nH]c1,active
